Rows were chosen to be rich in hits. Some 2.7% of all compounds tested hit in one or more screens of this group.
KDM5B inh = Primary screen for KDM5B Histone Demethylases FDH-coupled qHTS. Lysine-specific demethylase 5B (Homo sapiens), Q9UGL1. KDM5B demethylase, FDH-coupled NADH fluorescence (FDH is formaldehyde dehydrogenase). Potency, µM (series often up to 57.7 µM), most hits filed as inhibitors. 220,000 tested, 2.6% active; active means well fitted inhibition curve with a large enough effect; inconclusive means small, poorly fitted or top-dose-only effect; inactive means no such curve, though single readings can be large or run the other way; further: potency means the concentration at half of the fitted maximal effect; 0% is about no effect; nearly all actives have a fitted effect of over 70% in size
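Inhibition is measured as reduced NADH fluorescence generation from FDH coupling to formaldehyde release. Truncated KDM5BΔAP at 200 nM final acts on H3K4me3 peptide (12.5 µM in substrate mix) in pH 7.5 HEPES buffer with Tween-20, 30 min, room temperature.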
IP6K1 inhibitor = Primary qHTS assay for small molecule inhibitors of Inositol hexaphosphate kinase 1 (IP6K1); activity change, % (series mostly up to about 58 µM); Inositol hexakisphosphate kinase 1 (Homo sapiens), Q92551; IP6K1 kinase, ADP-Glo luminescence, 2 h; active compounds read low; 140,000 tested, 0.81% active; in the data active means activity change below about -25%; further: on the % scale 0 is the no-effect control and ±100 the full control effect
Target sequence (Q92551 whole entry, looked up): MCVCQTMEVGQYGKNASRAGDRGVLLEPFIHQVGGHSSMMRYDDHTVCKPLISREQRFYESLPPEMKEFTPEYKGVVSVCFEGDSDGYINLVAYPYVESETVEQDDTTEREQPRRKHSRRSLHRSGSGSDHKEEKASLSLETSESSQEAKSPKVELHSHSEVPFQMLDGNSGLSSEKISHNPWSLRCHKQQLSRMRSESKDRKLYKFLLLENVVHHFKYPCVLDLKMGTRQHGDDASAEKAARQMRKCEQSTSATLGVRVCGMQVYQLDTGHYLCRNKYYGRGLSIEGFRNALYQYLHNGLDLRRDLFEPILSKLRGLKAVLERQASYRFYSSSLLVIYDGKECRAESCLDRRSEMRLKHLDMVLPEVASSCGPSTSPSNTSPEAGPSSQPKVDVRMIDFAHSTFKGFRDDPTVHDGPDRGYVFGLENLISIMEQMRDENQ
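ADP-Glo luminescence measures ADP made by human IP6K1 during a 2 h RT reaction with ATP/IP6 (mix at 1.3 mM/130 uM); top library doses 57.5 and 19.1 uM final.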
Numbers without * were called inactive; i = inactive; ? = inconclusive; . = not tested or not shown.

SMILES	KDM5B inh	IP6K1 inhibitor
Cc1nc(-c2cccs2)cc([C@H]2CN3CC[C@H]2C[C@@H]3COC(=O)Nc2cccc(C(F)(F)F)c2)n1	?	6
O=C1CSC(c2ccc(F)c(Br)c2)c2cn[nH]c2N1 (configuration not stated)	i	.
C#CCN1C(=O)[C@@H]2[C@H](c3ccccc31)[C@@H](C(=O)OCC)[C@@H](c1ccccc1)N2C(=O)C(=O)OCC	.	-2
O=C(Nc1ccc2n(c1=O)C[C@H]1C[C@@H]2CN(C(=O)NC2CCCCC2)C1)c1ccco1	i	-9
COc1cc2c(cc1OCc1ccccc1)N(C(=O)COc1ccccc1)CC21CCN(C)CC1	i	-9
NNC(=O)c1nn(Cc2ccc(Cl)cc2Cl)c2ccccc12	.	-9
COc1cc2c(cc1OCC1CC1)NC(=O)C21CCN(Cc2cccc(O)c2)CC1	i	-16
Cc1nc(-c2ccco2)cc([C@H]2CN3CC[C@H]2C[C@@H]3CNC2CCOCC2)n1	22µM*	4
Cc1ccc(-c2ccccc2CN2CCN(C(=O)Cc3ccccn3)CC2)cc1Cl	.	-6
CCCNC(=O)OC[C@H]1C[C@@H]2CCN1C[C@@H]2c1cc(-c2ccccc2OC)nc(C)n1	35µM*	4
Cc1nc(-c2ccccc2Br)cc([C@H]2CN3CC[C@H]2C[C@@H]3CNC(=O)CSCC(=O)O)n1	25µM*	17
Cc1ccc(C(=O)NC[C@H]2C[C@@H]3CCN2C[C@@H]3c2cc(-c3cccs3)nc(C)n2)cc1	35µM*	19
Cc1ccc(S(=O)(=O)NC[C@H]2C[C@@H]3CCN2C[C@@H]3CN2CCc3ccccc32)cc1	i	1
Cc1nc(-c2ccco2)cc([C@H]2CN3CC[C@H]2C[C@@H]3CNC(=O)c2cccs2)n1	?	17
C=C[C@H]1CN2CC[C@H]1C[C@@H]2CNC(=O)Nc1cccc(C(F)(F)F)c1	i	-1
COc1cc2c(cc1OCC1CC1)NC(=O)C21CCN(C(=O)CCc2cccnc2)CC1	i	-20
CCOC(=O)[C@H]1CN(C(=O)c2ccc(OC)c(OC)c2)[C@]2(C)C(=O)N(CC3CC3)c3ccccc3[C@H]12	.	-1
FC(F)(F)CN1C2CCC1CN(c1cncc(Br)c1)C2	i	9
COc1ccccc1-c1cc([C@H]2CN3CC[C@H]2C[C@@H]3CNS(=O)(=O)c2ccc(NC(C)=O)cc2)nc(C)n1	32µM*	-3
N#CC1(c2ccccc2)CCN(C(=O)c2ccc3nccn3c2)CC1	i	-10
COc1cc2c(cc1OCc1ccccc1)NC(=O)C21CCN(c2ncccn2)CC1	?	-21
CC[C@H]1C[C@H]2[C@@H]3CCC4=CC(=O)CC[C@@H]4[C@H]3CC[C@]2(C)[C@H]1O	.	-12
Cc1nc(-c2ccc(N(C)C)cc2)cc([C@H]2CN3CC[C@H]2C[C@@H]3CNC(=O)NC(C)C)n1	11µM*	-12
COc1cc2c(cc1OC1CCCC1)NC(=O)C21CCN(c2ccc(C#N)cn2)CC1	32µM*	-8
CCCNC(=O)OC[C@H]1C[C@@H]2CCN1C[C@@H]2c1cc(-c2ccccc2OC)nn1C	i	-6
SMILES	KDM5B inh	IP6K1 inhibitor
COc1ccccc1-c1cc([C@H]2CN3CC[C@H]2C[C@@H]3COC(=O)Nc2ccccc2)nc(C)n1	?	9
Cc1nc(-c2ccco2)cc([C@H]2CN3CC[C@H]2C[C@@H]3CNC(=O)Cc2cccs2)n1	18µM*	7
N#Cc1ccc(NC(=O)CSc2ccc3c(c2)OCCCO3)cc1Cl	i	.
O=C(Cc1ccccc1)N1CCCN(CCn2nc3n(c2=O)CCCC3)CC1	.	-11
CN(C)c1ccc([N+](=O)[O-])c2cnccc12	i	.
C/C=C(/C)C(=O)O[C@H]1[C@@H]2[C@H](C)C(=O)O[C@@H]2C[C@@H](C)[C@@H]2C=CC(=O)[C@]21C	.	8
CC(=O)Nc1ccc(S(=O)(=O)NC[C@H]2C[C@@H]3CCN2C[C@@H]3c2cc(-c3ccccc3Br)nc(C)n2)cc1	i	8
O=C1NCCCCCCN(Cc2cccnc2)[C@H]2CCC[C@@H]12	7.9µM*	9
Cc1nc(-c2ccc(N(C)C)cc2)cc([C@H]2CN3CC[C@H]2C[C@@H]3CNC(=O)c2ccco2)n1	25µM*	-4
CC1(C)C(=O)N(c2ccc(C#N)c(C(F)(F)F)c2)C(=S)N1c1ccc(C(N)=O)c(F)c1	.	2
COc1ccc(CN(Cc2ccc(OC)cc2)C[C@H]2C[C@@H]3CCN2C[C@@H]3c2cc(C3CCCC3)nn2C)cc1	i	-12
COc1ccccc1-c1cc([C@H]2CN3CC[C@H]2C[C@@H]3CNC(=O)CCC(=O)O)nc(C)n1	32µM*	8

Assay outcomes (PubChem)
